HCMV inh – qHTS Assay for inhibitors of the human cytomegalovirus (HCMV). HFF cells, HCMV-luciferase reporter, 72 h; active compounds read low. activity change, negative = inhibition, % at 57.5 µM. 4.5% of 410,000 active. AID 1259415, 2018; in the data active = activity change below about -60%; inconclusive = no clear call, values can overlap the other calls; inactive = above about -39%; also: % is scaled to controls: 0 for no effect and ±100 for the full control effect
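Screen run at 2 compound doses on HFFs infected with reporter HCMV, MOI 1 PFU/cell. Luciferase activity from cell lysates at 72 h post infection gave inhibition relative to buffer-only and Salinomycin wells.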
Shiga inhibitor – A qHTS for Small Molecule Inhibitors of Shiga Toxin. Vero cells, Shiga toxin protein synthesis inhibition reporter. inhibition, % at 38.7 µM. 9.2% of 290,000 active. AID 2315, 2010; in the data active = inhibition mostly above about 28%, no sharp cut-off; inactive = mostly below about 43%; also: 0% is about no effect
Pf growth 96h – Primary qHTS for delayed death inhibitors of the malarial parasite plastid, 96 hour incubation; Potency, µM (highest dose often 28.7 µM), for inactives: at the top dose activity change, negative = inhibition, most hits filed as inhibitors; 6.9% of 320,000 active; AID 504834, 2011; P. falciparum luciferase reporter growth, 96 h; also: potency is read from the fitted curve at half-maximal effect; % is scaled to controls: 0 for no effect and ±100 for the full control effect
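Plates of compound plus infected erythrocytes (2% hematocrit, 0.05% parasitemia final) incubate 96 hours, 37 C, 5% CO2. Detection reagent added; reduced luminescence from the parasites' luciferase reporter flags inhibition.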
Pf growth 48h – Primary qHTS for delayed death inhibitors of the malarial parasite plastid, 48 hour incubation; P. falciparum luciferase growth in erythrocytes, 48 h; Potency, µM (doses to about 28.7 µM), without a hit: at the highest dose activity change, negative = inhibition, usual class: inhibitors; 5.9% of 310,000 active; also: potency is read from the fitted curve at half-maximal effect; % is scaled to controls: 0 for no effect and ±100 for the full control effect
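In quantitative HTS format, infected erythrocytes bearing luciferase-reporter parasites were treated for a single generation at 37 C. Luminescence after adding detection reagent served as the growth measure.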
CHX counter – Cycloheximide Counterscreen for Small Molecule Inhibitors of Shiga Toxin. cell reporter, cycloheximide protein synthesis inhibition counterscreen. max response, %. 12% of 300,000 active. AID 2314, 2010; in the data active = max response mostly above about 13%, no sharp cut-off; inactive = mostly below about 14%; also: read at 38.3 µM for the half of the compounds with a filed dose; 0% is about no effect
Numbers without * were called inactive; i = inactive; ? = inconclusive; · = not tested or not shown; [ ] = dose if it differs, or a comment. The list is not random: actives were taken first. Their share in the collection is about 20%. Unless noted, calls follow the shape of the dose curve; as a rule, active = well fitted inhibition curve with a large enough effect; inconclusive = small, poorly fitted or top-dose-only effect, or another doubt; inactive = no such curve, though single readings can be large or run the other way.

SMILES	HCMV inh	Shiga inhibitor	Pf growth 96h	Pf growth 48h	CHX counter
Nc1ccc2cc3ccccc3cc2c1	13	·	·	·	·
CC1CCCC(=C\c2ccccc2)/C1=N/O (centres undefined)	-11	5	25%	-13%	-1
CC1CCN(C(=O)CSc2nnc3c(n2)[nH]c2ccc(F)cc23)CC1	-30	-10	?	1.7µM*	-7
COc1cc2cnc(-c3ccccc3)cc2cc1OC	118	·	·	·	·
CCN(CC)CCNC(=O)c1ccc(NC(=O)c2cc(S(=O)(=O)N3CCCCC3)ccc2C)cc1	-25	·	?	?	·
Cn1cc(CCC(=O)N2CCCC(CCC(=O)NCc3ccccc3F)C2)cn1 (centres undefined)	-24	18	?	10%	3
CCCCCc1cc(=O)oc2c(C(CCN3CCN(c4ccccc4)CC3)c3ccc(N(C)C)cc3)c(OC)cc(OC)c12 (centres undefined)	30	-9	?	?	-2
CC(CC(=O)NCc1ccco1)S(=O)(=O)c1ccc2c(c1)CCN2C(=O)C1CC1 (centres undefined)	64	-13	8.3µM*	-6%	-6
CCOc1ccccc1N(C)C(=O)c1ccc2c(=O)n3c(nc2c1)CCCCC3	-22	-3	1.5µM*	?	-4
Cc1cc(=O)oc2cc(OCC(=O)N3CCN(C(C)c4ccccc4)CC3)c(Cl)cc12 (centres undefined)	-4	·	?	?	·
CC(/C=N/NC(=O)Cc1cccs1)=C\c1ccccc1	2	42*	88%	77%	60*
CC(=O)N1c2ccccc2Oc2cc3ccccc3cc21	16	53	?	1.9µM*	26*
COc1ccc2oc(=O)c(C(=O)OCc3ccccc3)cc2c1	?	36	0%	8%[0.00184 µM]	23*
O=C(CSc1nnc2ccccn12)Nc1nsc(-c2ccccc2)n1	-27	21	11%	31%	19*
C=Cn1ccnc1P(=S)(c1ccccc1)c1nccn1C=C	-25	-2	-17%	-9%	-2
NC(=O)c1ccccc1Br	10	24	9%	13%	-1
COc1c2ccccc2nc2ccccc12	-35	9	125%	2.1µM*	1
CCCCCc1cc(=O)oc2c(C(CCN3CCCC3)c3ccc4c(c3)OCO4)c(OC)cc(OC)c12 (centres undefined)	·	-24	·	·	-13
CNc1ccc(/C=C2\COc3ccccc3C2=O)cc1[N+](=O)[O-]	0	15	15%	·	-2
Cc1ccc(C(C)C)c(OCCn2cc(C(=O)c3ccco3)c3ccccc32)c1	-14	·	·	·	·
CC(C)[C@@]1(NC(=O)[C@H]2CC3c4cccc5[nH]cc(c45)C[C@H]3N(C)C2)O[C@@]2(O)C3CCCN3C(=O)[C@@H](Cc3ccccc3)N2C1=O (some centres undefined)	·	·	8.5µM*	1.5µM*	·
CC(=O)Nc1ccc(S(=O)(=O)NCC2CCC(C(=O)NCCc3ccc(C)cc3)CC2)cc1 (centres undefined)	-2	·	·	·	·
O=C(Oc1ccccc1N1CCOCC1)c1sccc1Br	15	-5	6%	-1%	-3
Cc1cc(-c2ccco2)n(CC(=O)O)n1	28	-8	6.6µM*	25%	5
COc1ccc(-n2nc(C(=O)NCC(=O)N3CCN(C)CC3)c3ccccc3c2=O)cc1OC	62	19	130%	-8%	-1
SMILES	HCMV inh	Shiga inhibitor	Pf growth 96h	Pf growth 48h	CHX counter
COc1ccc(/C(=C/Nc2cccc(Br)c2)C(C)=O)cc1OC	-8	13	21%	44%	-1
CCc1nnc(NC(=O)c2ccc(C)o2)s1	78	44*	53%	82%	36*
Cc1ccc(NC(=S)NCc2ccc(S(N)(=O)=O)cc2)cc1Cl	-81*	8	22%	-37%[5.75 µM]	4
COc1cc(SC)ccc1C(=O)NCCCOC(C)C	46	14	?	25%	13*
CC12CCC(=O)C=C1CCC1C2CCC2(C)C1CCC2(O)C(=O)CO (centres undefined)	1	·	·	·	·
COc1ccc(S(=O)(=O)N2CCCCCC2)cc1C(=O)N(C)Cc1ccco1	-29	·	2%	-12%	·
O=c1[nH]c2ccccc2cc1-c1nnn(-c2ccc(Cl)c(Cl)c2)n1	-23	·	·	·	·
O=C1Nc2cc(C(=O)NCCN3CCCCCC3)ccc2S/C1=C\c1ccccc1	-100*	-21	?	?	-13
CCOc1cccc(N(C(=O)CNC(=O)c2ccco2)C(C(=O)NCC2CCCO2)c2ccccc2)c1 (centres undefined)	-3	-6	1%	-18%	-5
COC(=O)C(CC(C)C)NC(=O)/C=C/c1ccccc1Cl (centres undefined)	-34	-6	-23%	13µM*	-3
Cc1ccccc1-n1c(/C=C/c2ccccn2)nc2ccccc2c1=O	-102*	-3	?	?	-2
O=C(Nc1ccccc1Oc1ccccc1)c1ccccc1F	-26	-2	-3%	?	-3
Cn1c(=O)c2c(n3ncnc13)NC(=O)CC2c1cccc(F)c1 (centres undefined)	6	·	·	·	·
CCN(CC(=O)Nc1ccccc1C(F)(F)F)C(=O)c1ccccc1Cc1ccccc1	1	·	?	?	·
CN1CCN(c2ccc([N+](=O)[O-])cc2C(=O)c2ccc(Cl)cc2)CC1	-25	-10	16%	?	-2
O=C(Nc1cccc(F)c1)N1CCN(C(=O)c2ccco2)CC1	-31	-9	-24%	0%	2
CCN1CCN(CCC(=O)Nc2ccccc2OC)CC1	-17	26	?	3%	-4
COC(=O)c1cc(NC(=O)c2cccs2)ccc1N1CCOCC1	-1	-15	?	-7%	2
O=C(N/N=C\c1c(F)c(F)c(F)c(F)c1F)c1ccc(-c2ccccc2)cc1	-69*	-5	?	-35%	5
CCc1nnc(NC(=O)CN2CCN(Cc3ccccc3C)CC2)s1	15	72	-26%	0%	-3
CN(CCc1ccccc1)C(=O)c1ccc(NC(=O)Cc2ccc(NC(=O)C3CCN(C(=O)CCc4ccccc4)CC3)cc2)cc1	-88*	·	·	·	·
O=C(NCc1ccco1)c1cc(-c2ccccc2)nc2ccccc12	-20	53	121%	?	24*
CC(=O)c1cc(F)ccc1OCC(=O)N1CCCc2ccccc21	28	45	?	-12%	11

Source: PubChem (National Center for Advancing Translational Sciences (NCATS))
